This is a sample that favours compounds with a hit; in the whole collection about 9.3% have one here.
ELG1 genotoxic: induces genotoxicity in HEK293T cells with luciferase-tagged ELG1; Potency, µM (highest dose often 46 µM), hits mostly activators; hit rate 1.3% among 330,000; HEK293T ELG1-luciferase reporter, luminescence, 16 h; also: nearly all actives have a fitted effect of over 60% in size
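DMSO vehicle served as control against compound-treated ELG1-luciferase HEK293T cells; exposure lasted 16 hr at 37 °C and 5% CO2, followed by ONE-Glo luminescence detection after 30 min.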
SMN2 splice up: SMN2 splice variant enhancement. AID 1458. hit rate 2.8% among 210,000. HEK293 SMN2-luciferase splicing reporter, luminescence, 30-36 h. Potency, µM (titrated, usually from 46.1 µM), usual class: activators; also: nearly all actives have a fitted effect of over 55% in size
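HEK293 cells carry an SMN2 […]–luciferase reporter in which exon 7 inclusion puts luciferase in frame. Cells were plated 10-12 h before compound addition, then incubated 30-36 h at 37C. ONE-Glo luminescence was read; sodium butyrate at 4.5 mM final served as control.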
NPC1 promoter act: activates the NPC1 promoter. AID 485313. Huh7 NPC1 promoter luciferase reporter, 24 h. hit rate 2.4% among 320,000. Potency, µM (titrated, usually from 9.22 µM), most hits filed as activators; also: nearly all actives have a fitted effect of over 60% in size
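Cells: Huh7 expressing luciferase under the NPC1 promoter, 1500/well. Seeded 2 h, compound added, incubated 24 h at 37 °C. Luciferase reagent, 10 min ambient, then luminescence.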
ELG1 repair inh: blocks ELG1-dependent DNA repair in HEK293T cells | HEK293T ELG1-luciferase reporter, luminescence, 16 h; DNA damage induced by 5-fluorouridine | Potency, µM (titrated, usually from 46.1 µM), most hits filed as inhibitors | hit rate 2.3% among 330,000; also: nearly all actives have a fitted effect of over 55% in size
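5-Fluorouridine DNA damage + compound/DMSO, 2,000 cells/well, 16 h, 37 °C/5% CO2. ONE-Glo, 30 min RT, luminescence. Readout = decrease in reporter signal.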
FLuc modulator: inhibits or activates purified firefly luciferase, miR-21 counter-screen. P08659. purified FLuc, Km substrates, luminescence inhibition. Potency, µM (top dose mostly 57.5 µM), actives largely listed as inhibitors. hit rate 6.9% among 360,000. AID 588342; also: nearly all actives have a fitted effect of over 55% in size
Target sequence (P08659 whole entry, looked up): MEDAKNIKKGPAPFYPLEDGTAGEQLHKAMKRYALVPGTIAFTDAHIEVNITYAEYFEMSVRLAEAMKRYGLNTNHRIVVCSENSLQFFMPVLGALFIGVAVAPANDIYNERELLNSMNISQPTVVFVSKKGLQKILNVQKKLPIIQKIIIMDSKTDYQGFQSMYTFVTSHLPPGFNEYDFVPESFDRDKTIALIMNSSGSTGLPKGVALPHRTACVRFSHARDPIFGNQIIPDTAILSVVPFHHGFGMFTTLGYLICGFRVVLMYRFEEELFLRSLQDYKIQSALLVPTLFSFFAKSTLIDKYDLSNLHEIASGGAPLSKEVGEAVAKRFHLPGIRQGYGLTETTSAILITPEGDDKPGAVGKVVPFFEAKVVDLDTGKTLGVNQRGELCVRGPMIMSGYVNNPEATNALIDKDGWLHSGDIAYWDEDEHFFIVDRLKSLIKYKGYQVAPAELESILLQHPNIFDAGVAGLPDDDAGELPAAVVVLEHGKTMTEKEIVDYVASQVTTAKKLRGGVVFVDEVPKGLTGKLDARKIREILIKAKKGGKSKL
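Biochemical qHTS of compounds, final roughly 60 µM downward over six points, against 10 nM purified firefly luciferase using Km concentrations of substrates (10 uM D-luciferin, 10 uM ATP) in Tris acetate pH 7.5 buffer; luminescence output.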
Rab9 prom act: Rab9 promoter activation. Huh7 Rab9 promoter-luciferase reporter, luminescence, 24 h. Potency, µM (top dose mostly 9.22 µM), actives largely listed as activators. hit rate 2.8% among 320,000. AID 485297; also: nearly all actives have a fitted effect of over 60% in size
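Steps: seed 1500 Huh7 Rab9-luc cells per well, rest 2 h at 37 °C; add compound in DMSO; incubate 24 h; add luciferase reagent, 10 min ambient; read luminescence.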
Hits are given with their value; [ ] = another dose, or the depositor's remark. Calls follow the shape of the dose curve; as a rule, active = well fitted curve in the direction sought with a large enough effect; inconclusive = small, poorly fitted or top-dose-only effect, or another doubt; inactive = no such curve, though single readings can be large; an effect the other way counts as inactive or inconclusive.

COc1cc(NC(=O)c2csc(-c3ccncc3)n2)cc(C(=O)Nc2cccc(C(F)(F)F)c2)c1 was read as ELG1 genotoxic inactive, NPC1 promoter act inactive, ELG1 repair inh 5.17µM, FLuc modulator inconclusive and Rab9 prom act inactive.
`CCc1ccc(OCC(=O)NC2CCCCC2)c(Br)c1` gave ELG1 genotoxic inactive, NPC1 promoter act inactive, ELG1 repair inh inactive, FLuc modulator inactive and Rab9 prom act inactive.
COc1ccc(Nc2nc(-c3cccc(OC)c3O)nc3ccccc23)cc1 was read as ELG1 genotoxic inactive, NPC1 promoter act inconclusive, ELG1 repair inh inconclusive, FLuc modulator 3.79µM and Rab9 prom act inactive.
`Cc1ccc(Nc2nc(C(=O)N3CCC(C(=O)N4CCN(C)CC4)CC3)cs2)cc1` gave ELG1 genotoxic inactive, SMN2 splice up inactive, NPC1 promoter act inactive, ELG1 repair inh inactive, FLuc modulator inactive and Rab9 prom act inactive.
For O=C(Nc1ccc(-c2n[nH]c(=S)o2)cc1)c1ccccc1Br the results were ELG1 genotoxic inactive, NPC1 promoter act inactive, ELG1 repair inh inactive, FLuc modulator 15.1µM and Rab9 prom act inactive.
For COc1ccccc1C(=O)Nc1nsc(-c2ccccc2)n1 the results were ELG1 genotoxic inconclusive, NPC1 promoter act inconclusive, ELG1 repair inh inconclusive, FLuc modulator 4.3µM and Rab9 prom act 1.6µM.
CCS(=O)(=O)c1ccc(O)c(NC(=O)COc2ccccc2)c1 was read as ELG1 genotoxic inactive, SMN2 splice up inactive, NPC1 promoter act inactive, ELG1 repair inh inactive, FLuc modulator inactive and Rab9 prom act inactive.
For COc1ccc(-c2nc(SCC(=O)Nc3ccc4c(c3)OCO4)c(-c3ccccc3)[nH]2)cc1 the results were SMN2 splice up inactive and FLuc modulator inactive.
`O=C(Nc1ccc(Cl)c(Cl)c1)Nc1ccccc1C(=O)O` gave ELG1 genotoxic 2.3µM, SMN2 splice up 4.5µM, NPC1 promoter act 0.35µM, ELG1 repair inh inconclusive, FLuc modulator 0.54µM and Rab9 prom act 0.32µM.
Screening S=c1nc(-c2ccccc2)c(-c2ccccc2)n[nH]1 returned ELG1 genotoxic inactive, NPC1 promoter act inactive, ELG1 repair inh inactive, FLuc modulator inactive and Rab9 prom act inactive[1.84 µM].
`CN(CC(=O)Nc1ccc2c(c1)OCCO2)S(=O)(=O)c1ccc(F)cc1` gave ELG1 genotoxic inconclusive, NPC1 promoter act inactive, ELG1 repair inh inconclusive, FLuc modulator inconclusive and Rab9 prom act inconclusive.
For CC(C)CN1CCCC2(CCN(C(=O)c3csnn3)CC2)C1 the results were SMN2 splice up inactive.
Screening CCc1nnc(NS(=O)(=O)c2ccc(NC(=O)c3ccc(Br)cc3)cc2)s1 returned ELG1 genotoxic inactive, NPC1 promoter act inactive, ELG1 repair inh inactive, FLuc modulator 27µM and Rab9 prom act inactive.
CCCC(=O)Nc1nnc(CCc2ccccc2)s1 was read as ELG1 genotoxic inactive, NPC1 promoter act inactive, ELG1 repair inh inactive, FLuc modulator inactive and Rab9 prom act inactive.
For CC1=NN(C(N)=S)C(=O)C1N=Nc1c(Br)cc(Br)cc1Br (configuration not stated) the results were ELG1 genotoxic inactive, NPC1 promoter act inactive, ELG1 repair inh inactive, FLuc modulator inconclusive and Rab9 prom act inactive.
Screening Cc1cc(NC(=O)c2cccc(Oc3ccccc3)c2)n[nH]1 returned ELG1 genotoxic inconclusive, SMN2 splice up inconclusive, NPC1 promoter act 2.82µM, ELG1 repair inh inconclusive, FLuc modulator 6.75µM and Rab9 prom act 0.891µM.
Cc1cc(=O)[nH]c(S/C=C/c2ccccc2)n1 was read as ELG1 genotoxic 20.6µM, SMN2 splice up 11.2µM, NPC1 promoter act 3.55µM, ELG1 repair inh inconclusive, FLuc modulator 5.36µM and Rab9 prom act inconclusive.
Screening CCn1c(SCC(=O)Nc2ccccc2N2CCCCC2)nc2c1c(=O)n(C)c(=O)n2C returned ELG1 genotoxic inactive, SMN2 splice up inactive, NPC1 promoter act inactive, ELG1 repair inh 18µM, FLuc modulator inactive and Rab9 prom act inactive.

From PubChem
